MRP1 act – H69AR viability gain despite doxorubicin, primary screen, MRP-1 activator project, H69AR cells, CellTiter-Glo. AID 799, 2007. 0.61% of 140,000 active. viability increase, % at 10 µM. viability rescue;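 active = viability gain under doxorubicin at or above a set limit, the compound median plus 3 SD, cut at about 4.7% in these data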;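 note: MRP-1 overexpressing cells given doxorubicin 25 µM after compound pretreatment; 18-22 h compound pretreatment then 72 h with doxorubicin before readout; 0% = doxorubicin-only wells and 100% = vehicle-treated cells without doxorubicin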
S1P2 blocker – human S1P2 receptor antagonists, primary screen, cell-based | Sphingosine 1-phosphate receptor 2 (Homo sapiens), O95136 | cell-based S1P2 antagonist assay, inhibition at 5 uM | inhibition, % at 5 µM | 0.21% of 97,000 active; in the data active = inhibition above about 45%;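 note: CRE beta-lactamase reporter cells expressing human S1P2 stimulated with S1P; 0% = agonist at EC80 alone and 100% = agonist plus reference antagonist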
MRP resist rev – reversal of MRP1-mediated doxorubicin resistance, primary screen, H69AR cells, doxorubicin co-treatment | H69AR cells + 2 uM doxorubicin, CellTiter-Glo, 72 h | differential viability (reversal), % at 10 µM | 0.04% of 85,000 active | AID 602, 2007;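 active = viability drop by adding the cancer drug above about 55%, with treated viability meeting a 40% cutoff, limit read from the data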;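 note: viability without doxorubicin minus viability with 2 µM doxorubicin for each compound; larger differential means the compound sensitizes cells more to doxorubicin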
GALR2 agonist – GALR2 receptor agonists, primary screen, cell-based; Galanin receptor type 2 (Homo sapiens), O43603; GALR2-expressing cells, agonist activation read-out; activation, % (test concentration not listed); 0.48% of 140,000 active; AID 803, 2007; in the data active = activation above about 5%, passing the limit was not always enough;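 note: 0% = vehicle buffer wells and 100% = reference agonist at full effect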
Target sequence (O43603 whole entry, looked up): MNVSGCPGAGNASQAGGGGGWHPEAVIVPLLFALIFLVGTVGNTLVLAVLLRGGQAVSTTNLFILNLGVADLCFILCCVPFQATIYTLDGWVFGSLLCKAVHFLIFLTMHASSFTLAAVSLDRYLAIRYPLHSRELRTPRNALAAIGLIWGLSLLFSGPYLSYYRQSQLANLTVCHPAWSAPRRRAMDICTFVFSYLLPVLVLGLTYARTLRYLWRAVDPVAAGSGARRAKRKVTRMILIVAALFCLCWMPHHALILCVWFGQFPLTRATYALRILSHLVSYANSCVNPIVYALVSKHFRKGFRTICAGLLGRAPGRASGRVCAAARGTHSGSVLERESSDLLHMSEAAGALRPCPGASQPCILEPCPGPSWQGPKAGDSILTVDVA
S1P2 agonist – S1P2 receptor agonists, primary screen, cell-based; Sphingosine 1-phosphate receptor 2 (Homo sapiens), O95136; S1P2-expressing cell line, agonist reporter read-out; activation, % at 4.5 µM; 0.46% of 97,000 active; in the data active = activation above about 16%;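 note: 0% = vehicle low control and 100% = maximal reference agonist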
GALR2 blocker – GALR2 antagonists in receptor-expressing cells, primary screen; antagonist mode; 0.39% of 140,000 active; inhibition, % at 4 µM; AID 828, 2007; Galanin receptor type 2 (Homo sapiens), O43603; in the data active = inhibition above about 27%;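 note: cells stimulated with galanin 1-16 at roughly its EC80; 0% = agonist challenge control and 100% = basal control without agonist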
GALR2 ag confirm – GALR2 agonists, retest of hits, confirmation, cell-based; shares compounds with GALR2 agonist; GALR2-expressing cells, agonist activation; activation, % at 5.6 µM; 10% of 460 active; AID 864, 2007; in the data active = activation above about 8.4%;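 note: 0% = buffer-only vehicle wells and 100% = full reference agonist response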
BLA activ ctr – activators of NFAT-driven beta-lactamase reporter, confirmation, counter-screen for GALR2 agonist project, CHO NFAT-bla cells, FRET readout. shares compounds with GALR2 agonist. beta-lactamase FRET activation. activation, % at 5.6 µM. 10% of 460 active. AID 865, 2007;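 active = activation above the screen-wide mean activation plus 3 SD, cut at about 8% in these data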;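 note: 0% = DMSO with PBS wells and 100% = thapsigargin positive control wells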
* marks the source's active call; other numbers are inactive results. Rows were chosen to be rich in hits. Some 1.8% of all compounds tested hit in one or more screens of this group.

How did CCCCCCc1cc2cc(S(=O)(=O)c3ccc(Cl)cc3)c(=O)oc2cc1O do in these assays?
MRP1 act: -5; GALR2 agonist: 20*; GALR2 blocker: -10; GALR2 ag confirm: 15*; BLA activ ctr: 46*

How did CC1OC2(OC1C)C(=O)Nc1ccccc12 (stereo not drawn) do in these assays?
MRP1 act: 0; S1P2 blocker: -10; MRP resist rev: -8; GALR2 agonist: 24*; S1P2 agonist: -4; GALR2 blocker: -4; GALR2 ag confirm: -1; BLA activ ctr: -3

How did Cc1ccc(NC(=O)C2(c3ccccc3)CC2(Cl)Cl)cc1C (stereo not drawn) do in these assays?
MRP1 act: -1; S1P2 blocker: 15; GALR2 agonist: -1; S1P2 agonist: -7; GALR2 blocker: -19

Results for Cc1ccccc1CSc1nncn1N ?
MRP1 act: -1; S1P2 blocker: 12; MRP resist rev: 7; GALR2 agonist: -1; S1P2 agonist: -5; GALR2 blocker: -11

What do the screens show for `O=C(COc1ccccc1)N/N=C/c1ccc(O[C@@H]2O[C@H](CO)[C@@H](O)[C@H](O)[C@H]2O)cc1`?
MRP1 act: 0; GALR2 agonist: -1; GALR2 blocker: -2

How did Cc1ccc(NC(=O)CCC(=O)NNC(=O)c2ccco2)cc1C do in these assays?
MRP1 act: -3; S1P2 blocker: 7; GALR2 agonist: 18*; S1P2 agonist: -11; GALR2 blocker: 7; GALR2 ag confirm: -1; BLA activ ctr: -1

What do the screens show for `COc1ccc2nc(NC(=O)c3cnccn3)sc2c1`?
MRP1 act: -3; S1P2 blocker: -2; MRP resist rev: -13; GALR2 agonist: 0; S1P2 agonist: -5; GALR2 blocker: -9

What do the screens show for `CC(C)CCn1c(SCC(=O)c2ccccc2)nc2c1c(=O)[nH]c(=O)n2C`?
MRP1 act: -2; S1P2 blocker: 15; MRP resist rev: -11; GALR2 agonist: -1; S1P2 agonist: -2; GALR2 blocker: 1

How did Cc1cc2c(c(=O)n1Cc1cccnc1)C(c1ccccc1)C(C#N)=C(N)O2 (stereo not drawn) do in these assays?
MRP1 act: -2; S1P2 blocker: 13; MRP resist rev: -7; GALR2 agonist: -2; S1P2 agonist: -2; GALR2 blocker: -7

What do the screens show for `O=C(/C=C/c1ccco1)Nc1ccccn1`?
MRP1 act: -3; GALR2 agonist: 0; GALR2 blocker: -4

Results for N#CNC(=Nc1cccc(F)c1)SCc1cccc(F)c1 ?
MRP1 act: -1; GALR2 agonist: -1; GALR2 blocker: -13

What do the screens show for `Cc1nc(-n2[nH]c3c(c2=O)CCCC3)[nH]c(=O)c1Cc1ccccc1`?
MRP1 act: -6; S1P2 blocker: 13; GALR2 agonist: 9; S1P2 agonist: -5; GALR2 blocker: -1; GALR2 ag confirm: 5; BLA activ ctr: 29*

Results for CCCn1c(C)nc2c(c1=O)c1nc3ccccc3nc1n2CCc1ccccc1 ?
S1P2 blocker: -2; MRP resist rev: 25; GALR2 agonist: -3; S1P2 agonist: -4; GALR2 blocker: 4

How did NNC(=O)CN1C(c2cccc(Cl)c2)=Nc2ccc(Br)cc2C1c1ccccc1 (stereo not drawn) do in these assays?
MRP1 act: 1; S1P2 blocker: 1; GALR2 agonist: -1; S1P2 agonist: -3; GALR2 blocker: 6

How did Cc1ccc(Cn2ccc(NC(=O)c3noc4c3CCCC4)n2)cc1 do in these assays?
MRP1 act: 0; MRP resist rev: -5; GALR2 agonist: 0; GALR2 blocker: -3

What do the screens show for `O=C(Nc1ccc(Cl)cc1)c1cccs1`?
MRP1 act: 1; S1P2 blocker: 10; MRP resist rev: 9; GALR2 agonist: 0; S1P2 agonist: -1; GALR2 blocker: 14

How did CC1=C(C)CC(C(=O)NNC(=O)c2cccc(Cl)c2)C(C(=O)O)C1 (stereo not drawn) do in these assays?
MRP1 act: 5; GALR2 agonist: 8.2*; GALR2 blocker: 6; GALR2 ag confirm: -1; BLA activ ctr: -1

Results for Cc1ccc(-c2c3c(=O)n(C)c(=O)n(C)c3cn2Cc2ccccc2)cc1 ?
MRP1 act: -1; S1P2 blocker: -12; MRP resist rev: -9; GALR2 agonist: 71*; S1P2 agonist: -5; GALR2 blocker: -9; GALR2 ag confirm: 0; BLA activ ctr: 0

What do the screens show for `COc1ccc(Cn2c(C3CC3)nc3ccc(NC(=O)C4CC4)cc3c2=O)cc1`?
MRP1 act: -2; S1P2 blocker: 0; MRP resist rev: -2; GALR2 agonist: -1; S1P2 agonist: -2; GALR2 blocker: 7

Results for CCOc1cc(C2c3c(oc4cc(C)c(Cl)cc4c3=O)C(=O)N2Cc2ccco2)ccc1O (stereo not drawn) ?
MRP1 act: -3; S1P2 blocker: 9; MRP resist rev: -3; GALR2 agonist: 1; S1P2 agonist: -7; GALR2 blocker: 7

How did CC(C)(C)C(=O)NC(=S)NNC(=O)c1sc2ccccc2c1Cl do in these assays?
MRP1 act: -5; GALR2 agonist: 101*; GALR2 blocker: -6; GALR2 ag confirm: 65*; BLA activ ctr: 108*

What do the screens show for `CCOC(=O)/C=c1\s/c(=C\c2ccc(C)cc2)c(=O)n1CC(=O)NCc1ccco1`?
MRP1 act: -2; GALR2 agonist: 8.2*; GALR2 blocker: 3; GALR2 ag confirm: 3; BLA activ ctr: 0

Results for CCOC(=O)C1=CN(C)C=C(C(=O)OCC)C1c1ccsc1 ?
MRP1 act: -4; S1P2 blocker: 3; GALR2 agonist: 10; S1P2 agonist: 12; GALR2 blocker: -1; GALR2 ag confirm: 2; BLA activ ctr: 5

Results for CCc1noc(C)c1C(=O)Nc1ncc(C)s1 ?
MRP1 act: 0; S1P2 blocker: -15; MRP resist rev: 21; GALR2 agonist: -1; S1P2 agonist: -2; GALR2 blocker: -15

Results for Cn1nc(OC(=O)Nc2ccc(F)cc2)cc1C(F)(F)F ?
MRP1 act: 0; S1P2 blocker: -2; MRP resist rev: 11; GALR2 agonist: 62*; S1P2 agonist: -7; GALR2 blocker: -2; GALR2 ag confirm: -1; BLA activ ctr: -3

Compound activity deposited in PubChem by several laboratories.
